ELG1 DNA repair – qHTS screen for small molecules that inhibit ELG1-dependent DNA repair in human embryonic kidney (HEK293T) cells expressing luciferase-tagged ELG1. HEK293T ELG1-luciferase reporter, luminescence, 16 h; DNA damage induced by 5-fluorouridine. Potency, µM (highest dose often 46.1 µM), actives largely listed as inhibitors. 2.3% of 330,000 active; further: nearly all actives have a fitted effect of over 55% in size
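5-Fluorouridine DNA damage + compound/DMSO, 2,000 cells/well, 16 h, 37 °C/5% CO2. ONE-Glo, 30 min RT, luminescence. Readout = decrease in reporter signal.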
HT1080 IDH1KD tx – qHTS for induction of synthetic lethality in tumor cells producing 2HG: qHTS for the HT-1080-IDH1KD cell line | HT-1080 IDH1 knockdown viability, ATP luminescence, 48 h | Potency, µM (doses to about 46.1 µM), hits mostly cytotoxic | 2% of 360,000 active | AID 686971, 2013
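IDH1KD HT-1080 cells, 750/well, RPMI + 5% FBS; compound pinned after 2 h settling; 48 h, 37 °C; CellTiter-Glo luminescence; % activity normalised to DMSO and no-cell wells; curves fitted, classed by r2 and efficacy.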
DT40 TDP1 CPT – qHTS for Inhibitors of human tyrosyl-DNA phosphodiesterase 1 (TDP1): qHTS in cells in presence of CPT | 12% of 420,000 active | chicken DT40 Tdp1-/-;hTDP1 cells + 20 nM CPT, ATP luminescence, 48 h | Potency, µM (doses to about 46.2 µM), usual class: inhibitors; further: nearly all actives have a fitted effect of over 55% in size
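Chicken DT40 Tdp1-/- cells stably complemented with human TDP1 were seeded at 400 cells/well in medium containing 20 nM camptothecin, exposed to pin-transferred compounds, and grown at 37 °C for at least 48 hr. Viability was read as ATP luminescence.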
IL-1B inflam inh – qHTS for Inhibitors of Inflammasome Signaling: IL-1-beta AlphaLISA Primary Screen; THP-1 LPS/ATP IL-1B secretion, AlphaLISA, 16 h; active compounds read low; activity change, % at 57.5 µM; 4.7% of 360,000 active; AID 743279, 2014; in the data active means activity change below about -50%; inconclusive means mostly about -30% to -49%
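Secreted IL-1B measured by AlphaLISA bead assay after 16 h compound exposure of THP-1 cells; compounds (final up to 57.5 uM) added 1 h before LPS (250 ng/mL) and ATP (1.25 mM) stimulation; lower signal means less secretion.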
TDP1 cell noCPT – qHTS for Inhibitors of human tyrosyl-DNA phosphodiesterase 1 (TDP1): qHTS in cells in absence of CPT | DT40 Tdp1-/- hTDP1 cells, no CPT, ATP luminescence, 48 h | Potency, µM (titrated, usually from 46.2 µM), most hits filed as inhibitors | 15% of 420,000 active; further: nearly all actives have a fitted effect of over 55% in size
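Cells were dispensed at 400 per well, compounds added by pin tool, plates incubated ≥48 hr at 37 °C, then CellTiter-Glo added for 30 min at room temperature before luminescence reading. Line: DT40 Tdp1-/- complemented with hTDP1; camptothecin omitted.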
HT1080NT lethal – qHTS for induction of synthetic lethality in tumor cells producing 2HG: qHTS for the HT-1080-NT fibrosarcoma cell line; HT-1080-NT fibrosarcoma viability, CellTiter-Glo ATP luminescence, 48 h; Potency, µM (top dose mostly 46.1 µM), hits mostly cytotoxic; 1.6% of 360,000 active;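 further: NT is the 2HG producing partner of a matched IDH1 knockdown line; nearly all actives have a fitted effect of over 55% in size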
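A 48-hour cytotoxicity screen used HT-1080-NT cells plated 2 hours before compound delivery. ATP-based CellTiter-Glo luminescence measured viability, normalized to DMSO and no-cell controls.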
Hits are given with their value; – = inactive; ? = inconclusive; · = no result shown; ! = a repeat was not active; [ ] = dose if it differs, or a comment. Hits are enriched below; roughly 19% of the tested compounds scored in any of these assays. Unless noted, the call rests on the fitted dose curve; in most records, active means well fitted curve in the direction sought with a large enough effect; inconclusive means small, poorly fitted or top-dose-only effect, or another doubt; inactive means no such curve, though single readings can be large; an effect the other way counts as inactive or inconclusive.

SMILES	ELG1 DNA repair	HT1080 IDH1KD tx	DT40 TDP1 CPT	IL-1B inflam inh	TDP1 cell noCPT	HT1080NT lethal
Cc1ccc(NC(=O)COc2ccc3c(c2)OCO3)c(Cl)c1	?	–	–	?	–	–
C=CCNC(=O)NC(=O)CN1C(=O)NC(c2ccccc2)(c2ccccc2)C1=O	–	–	?	–	?	–
CCCOc1ccc2cc(-c3ccccn3)c(=O)oc2c1	?	?	?	–	16.4µM	?
CCOC(=O)C1=CCC(c2cccc(C)c2)N(S(=O)(=O)c2ccc(C)cc2)C1 (stereo not drawn)	·	?	18µM	–	16µM	?
CC(C)C[C@H]1CNC(=S)N1C[C@H]1CCCN1C[C@H](Cc1ccccc1)N1C[C@H](CC(C)C)N(CCc2ccccc2)C1=S	·	–	13µM	–	16µM	–
CN1CCN(CCc2ccc(Cl)c(Cl)c2)CC1	·	·	?	·	30µM	·
C[C@H](CO)N1C[C@H](C)[C@@H](CN(C)S(=O)(=O)c2cccs2)Oc2c(NC(=O)CCC(F)(F)F)cccc2C1=O	–	–	–	–	–	–
C[C@H]1CN(S(=O)C(C)(C)C)[C@@H](CCO)/C1=C\CCO (stereo partly drawn)	·	–	–	–	–	–
O=C(NCc1ccc(Cl)cc1)c1cc2ccccc2oc1=O	?	–	–	–	–	–
CCCCCOC(=O)c1ccc(Nc2nc(C(=O)OCC)nc3ccccc23)cc1	·	·	3.26µM	·	1.3µM	·
Cc1c(C(=O)NCCN2C(=O)S/C(=C\c3cccnc3)C2=O)cccc1[N+](=O)[O-]	–	–	–	–	?	–
CC(=O)N/C(=C\c1ccccc1)C(=O)OCC(=O)NC(=O)c1ccccc1	–	–	–	–	–	–
C=CCOC(=O)C1=C[C@H](c2ccc3c(c2)OCO3)C[C@H](OCCCCO)O1	·	–	–	–	–	–
COC(=O)Cn1ncc2c3ccccc3n(Cc3ccccc3)c2c1=O	–	–	?	–	–	–
Cc1cc(OCC(=O)Nc2c(C(=O)c3ccccc3)oc3ccccc23)cc(C)c1Cl	·	·	–	·	–	·
C=CC[C@@H](CC(=O)NCCO)C(=O)N[C@@H](COC(=O)[C@@H](CC=C)Cc1ccc(F)cc1)Cc1c[nH]c2ccccc12	–	–	?	-55.0	?	–
CCNc1nc(NC(C)C)nc(N(C#N)CCOc2ccccc2)n1	?	–	23µM	–	23µM	–
COc1ccccc1-n1nnnc1SCC(=O)NC1CCCCC1	–	–	–	–	–	–
O=C(NC1CCN(Cc2ccccc2)CC1)c1cccc(NS(=O)(=O)c2ccc(Br)cc2)c1	·	–	18µM	?	?	–
Cc1c(C(=O)OCC(C)C)[nH]c2c1C(=O)CC(c1ccco1)C2 (stereo not drawn)	?	1.2µM	0.82µM	–	0.82µM	1.5µM
CCOC(=O)C1(CC)NC(c2ccc(OC)c(OC)c2)C2C(=O)N(c3cccc(C(C)=O)c3)C(=O)C21 (stereo not drawn)	–	–	–	–	–	–
Cc1nc2ccc(NS(=O)(=O)c3ccc(F)c(F)c3)cc2s1	–	–	18µM	–	?	–
Cc1ccc(Cn2c(C3CCCN3c3nc(C)cs3)nc3cc(C(F)(F)F)ccc32)cc1 (stereo not drawn)	–	–	?	–	21µM	–
Cc1cnc(C(=O)OCc2nc3ccsc3c(=O)[nH]2)cn1	–	–	–	–	–	–
COc1ccc(CNC(=O)c2cc(S(=O)(=O)N3CCCCC3)ccc2N2CCOCC2)cc1OC	·	–	?	–	9.2µM	–
SMILES	ELG1 DNA repair	HT1080 IDH1KD tx	DT40 TDP1 CPT	IL-1B inflam inh	TDP1 cell noCPT	HT1080NT lethal
CCCCN(CC)CCCNC(=O)C1CCN(c2ncnc3c2sc2cccc(F)c23)CC1	–	21µM	18µM	-97	29µM	21µM
Cc1ccc(NC(=O)c2cccc3cccnc23)cc1	?	–	?	–	18µM	–
Cc1ccc(Cl)c(OCCCN(C)Cc2ccccc2)c1	–	–	–	-77	?	?
CCn1c2ccccc2c2n[nH]c(=S)nc21	–	–	–	–	?	–
O=C(Nc1ccc(C(=O)N2CCCC2)cc1)c1cc(F)c(F)cc1Cl	·	–	–	?	–	–
COc1ccc([C@H]2CC(=O)C=C(c3cc(C=O)ccc3OC)C2)cc1	–	14.6µM	4.61µM	–	5.8µM	?
O=C(Nc1ccccc1)c1c2c(nc3ccccc13)CCCC2	–	–	–	–	–	–
CCC1C(=O)NCCN1Cc1ccc2c(c1)CN(Cc1ccc(F)c(OC)c1)CCO2 (stereo not drawn)	·	·	–[9.04 µM]	·	–	·
COCCNC(=O)C1(C)CCCN(C(=O)c2cnc3ccccc3n2)C1 (stereo not drawn)	·	–	–	–	–	?
Cc1ccccc1Cn1cc(NC(=O)c2cc(C3CC3)on2)cn1	?	–	–	–	–	–
O=C(Nc1ccccc1)c1cc([N+](=O)[O-])ccc1Cl	–	–	30µM!	–	28µM!	–
Cn1c(SCC(=O)c2ccccc2)ncc(C(=O)Nc2ccccc2)c1=O	–	–	?	–	20.6µM	–
COc1ccc(CNC(=O)CN2CCC(NC(=O)c3cccc(OC)c3)CC2)cc1	·	–	–	–	–	–
CN(CCOCCOc1ccc(Cl)cc1Br)Cc1ccccc1	–	?	–	-80	?	?
COc1cccc(CC(=O)OCC(=O)NC(Cc2ccccc2)C(C)=O)c1 (stereo not drawn)	–	–	–	–	–	–
Cc1cccc(CCNC(=O)C2CCC(CNS(=O)(=O)c3c(C)cc(C)cc3C)CC2)c1 (stereo not drawn)	·	·	?	·	16µM	·
CCOC(=O)N1CCC(NC(=O)c2cc(COc3c(C)cccc3C)on2)CC1	–	–	?	?	?	–
COC(=O)[C@H]1[C@H](c2ccccc2)[C@H](C(=O)OC)O[C@H]1c1ccccc1	·	–	–	–	–	–
COc1ccccc1/C=N/n1c(N)c(C(=O)NC2CCCCC2)c2nc3ccccc3nc21	–	–	?	–	?	–
CCOCCOC(=O)c1[nH]c2c(c1C)C(=O)CC(c1ccc(N(C)C)cc1)C2 (stereo not drawn)	?	?	23µM	–	?	–

Assay outcomes deposited in PubChem by National Center for Advancing Translational Sciences (NCATS).
